# Several values for one entry are separate records, joined by “and”; a condition that tells them apart may be missing. Identical values can stand only once. A structure can be active in one record and inactive in another. Activity calls are given as the source filed them. The calls were made as follows: active = hit-call score of the fitted dose curve at least 0.9, where 1 is the maximum; inactive = score below 0.9.
# Tests used:
# [1] = read-out: Plasminogen activator inhibitor-1 (PAI1), SERPINE1 (gene 5054); assay: BSK_MyoF_PAI1: BioMAP Diversity Plus: MyoF Assay for Plasminogen activator inhibitor-1 (PAI1) Biomarker Activity (AID 2284256); details: primary human lung fibroblasts;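 as to outcome: PAI-1 protein level measured by ELISA in fibroblast cultures; PAI-1 read 24 h after compound addition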
# Method in brief: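 Primary human lung fibroblasts are dosed and incubated 24 h. PAI-1 is then measured by ELISA, while parallel cultures undergo SRB staining for overt cytotoxicity. Increases over DMSO define activity.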
# [2] = read-out: Collagen I, COL1A1 (gene 1277); assay: BSK_hDFCGF_CollagenI: BioMAP Diversity Plus: hDFCGF Assay for Collagen I Biomarker Activity (AID 2284250); details: primary human foreskin fibroblasts
# Method in brief: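 Cells were primary human foreskin fibroblasts treated for 24 h. Collagen I levels were then determined by ELISA and compared against DMSO controls.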
# [3] = read-out: Plasminogen activator inhibitor-1 (PAI1), SERPINE1 (gene 5054); assay: BSK_KF3CT_PAI1: BioMAP Diversity Plus: KF3CT Assay for Plasminogen activator inhibitor-1 (PAI1) Biomarker Activity (AID 2284252); details: primary human keratinocytes with fibroblasts
# Method in brief: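 Signal is PAI-1 detected by ELISA in a human skin-derived keratinocyte/fibroblast co-culture, 24 h after dosing; DMSO served as negative control and baseline.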
# [4] = read-out: Monocyte Chemoattractant Protein-1 (MCP1), CCL2 (gene 6347); assay: BSK_IMphg_MCP1: BioMAP Diversity Plus: IMphg Assay for Monocyte Chemoattractant Protein-1 (MCP1) Biomarker Activity (AID 2284253); details: primary human endothelial cells with macrophages
# Method in brief: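 Human venular endothelial cells co-cultured with macrophages; MCP-1 measured by ELISA 24 hours post-dose and fitted against DMSO. Cytotoxicity monitored by SRB total-protein staining in parallel cultures.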
# [5] = read-out: Macrophage Inflammatory Protein-1 Alpha (MIP1a), CCL3 (gene 6348); assay: BSK_IMphg_MIP1a: BioMAP Diversity Plus: IMphg Assay for Macrophage Inflammatory Protein-1 Alpha (MIP1a) Biomarker Activity (AID 2284255); details: primary human endothelial cells with macrophages
# Method in brief: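 Co-culture of human venular endothelial cells and macrophages exposed to compounds for 24 h; MIP-1a measured by ELISA relative to DMSO. Cytotoxicity assessed in parallel cultures by sulforhodamine B total-protein staining at 560 nm.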
# CD69, CD69 (gene 969) = assay: BSK_IMphg_CD69: BioMAP Diversity Plus: IMphg Assay for CD69 Biomarker Activity (AID 2284257); details: primary human endothelial cells with macrophages
# Method in brief: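 Human venular endothelial cells co-cultured with macrophages; CD69 quantified by ELISA 24 h after compound addition. Activity fitted in the positive direction relative to DMSO baseline; cytotoxicity tracked in parallel cultures via SRB total-protein staining.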
# [6] = read-out: Monocyte Chemoattractant Protein-1 (MCP1), CCL2 (gene 6347); assay: BSK_BF4T_MCP1: BioMAP Diversity Plus: BF4T Assay for Monocyte Chemoattractant Protein-1 (MCP1) Biomarker Activity (AID 2284259); details: primary human bronchial epithelial cells with fibroblasts
# Method in brief: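 Co-culture of bronchial epithelial cells and dermal fibroblasts dosed with chemical; MCP-1 measured by ELISA 24 h later. Activity fitted in positive direction versus DMSO; cytotoxicity checked by SRB staining in parallel cultures.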
smiles,measurement,setting,value
CCN(CC)c1ccc(C=O)cc1,outcome,[1],inactive
Cc1ccc(S(=O)(=O)C(I)I)cc1,AC50,[1],8.61 µM (active)
Brc1nc2ccccc2s1,outcome,[1],inactive
O=C1c2c(O)ccc(Nc3ccc(CCO)cc3)c2C(=O)c2c([N+](=O)[O-])ccc(O)c21,AC50,[1],32.3 µM (active)
O=C(F)C1(F)C(F)(F)C(F)(F)C(F)(F)C(F)(F)C1(F)F,outcome,[2],inactive
same,outcome,[3],inactive
same,outcome,[4],inactive
same,outcome,[5],inactive
same,outcome,[1],inactive
same,outcome,"CD69, CD69 (gene 969)",inactive
same,outcome,[6],inactive
O=C=Nc1cccc2c(N=C=O)cccc12,outcome,[1],inactive
CCN(CC)c1ccc2c(c1)Oc1cc(N(CC)CC)ccc1C21OC(=O)c2ccccc21,outcome,[1],inactive
O=C1C=CC(=O)N1c1ccc(Cc2ccc(N3C(=O)C=CC3=O)cc2)cc1,AC50,[1],5.09 µM (active)
CC1=CC2C3C=CC(C3)C2C1C (stereo not drawn),outcome,[1],inactive
CCN(CC)c1ccc(N=Nc2ccccc2)cc1,outcome,[1],inactive
Nc1cc([N+](=O)[O-])cc(Cl)c1O,outcome,[1],inactive
Cc1cnccn1,outcome,[1],inactive
Cc1ccc(O)c(-n2nc3ccccc3n2)c1,outcome,[1],inactive
OCC(F)(F)C(F)(F)C(F)(F)C(F)(F)C(F)(F)C(F)(F)C(F)(F)C(F)(F)CO,outcome,[2],inactive
same,AC50,[3],54.3 µM (active) and 48.3 µM (active)
same,AC50,[4],50.4 µM (active) and 51.3 µM (active)
same,AC50,[5],50 µM (active) and 51.6 µM (active)
same,outcome,[1],inactive
same,AC50,"CD69, CD69 (gene 969)",54.4 µM (active) and 42.6 µM (active)
same,AC50,[6],16.7 µM (active) and 9.07 µM (active)
FC(F)(F)C(F)(F)C(F)(F)C(F)(F)C(F)(F)C(F)(F)C(F)(F)CCI,outcome,[2],inactive
same,outcome,[3],inactive
same,outcome,[4],inactive
same,outcome,[5],inactive
same,outcome,[1],inactive
same,outcome,"CD69, CD69 (gene 969)",inactive
same,outcome,[6],inactive
NCC(F)(F)C(F)(F)C(F)(F)C(F)(F)C(F)(F)C(F)(F)F,outcome,[2],inactive
same,outcome,[3],inactive
same,outcome,[4],inactive
same,outcome,[5],inactive
same,outcome,[1],inactive
same,outcome,"CD69, CD69 (gene 969)",inactive
same,outcome,[6],inactive
O=C(Cl)C(F)(F)C(F)(F)C(F)(F)C(F)(F)C(F)(F)C(F)(F)F,outcome,[2],inactive
same,outcome,[3],inactive
same,outcome,[4],inactive
same,outcome,[5],inactive
same,outcome,[1],inactive
same,outcome,"CD69, CD69 (gene 969)",inactive
same,outcome,[6],inactive
CCN(CC)c1ccc(C=O)c(O)c1,AC50,[1],20 µM (active)
CC(C)CCCC(C)CCO (stereo not drawn),outcome,[1],inactive
CCOC(C=C(C)CCC=C(C)C)OCC,AC50,[1],20 µM (active)
O=C=NCc1cccc(CN=C=O)c1,outcome,[1],inactive
O=C(O)C(F)(F)C(F)(F)C(F)(F)OC(F)(C(F)(F)F)C(F)(F)F,outcome,[2],inactive
same,outcome,[3],inactive
same,outcome,[4],inactive
same,outcome,[5],inactive
same,outcome,[1],inactive
same,outcome,"CD69, CD69 (gene 969)",inactive
same,AC50,[6],5.77 µM (active)
same,outcome,[6],inactive
O=C(c1ccccc1)c1ccc(O)cc1O,outcome,[1],inactive
Cc1cc(C)c(O)c(C(C)(C)C)c1,AC50,[1],36.4 µM (active)
O=C(O)C(F)(F)C(F)(F)C(F)(F)C(F)(F)C(F)(F)C(F)(F)C(F)F,outcome,[2],inactive
same,outcome,[3],inactive
same,outcome,[4],inactive
same,outcome,[5],inactive
same,outcome,[1],inactive
same,outcome,"CD69, CD69 (gene 969)",inactive
same,outcome,[6],inactive

# — PubChem BioAssay (EPA / NIEHS)
